# Measured values published in PubChem BioAssay (NCI).
# The panel holds about 83,000 compounds, 20% with a hit somewhere; the sample as a whole holds those more often.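 The test compound was applied at a single concentration to cells in 96-well plates for 48 hours, and percent growth was recorded.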 The source made the active and inactive calls. The calls were made as follows: active = growth percent below 10; inactive = the rest.
# Test system: HL-60(TB) leukemia
# Experiment: NCI-60 one-dose screen, 48 h (100 = growth as untreated, 0 = no growth, -100 = all killed)
# Conditions: 10 µM unless noted
row,SMILES,growth
1,N#CSCc1ccc(Cl)c(CSC#N)c1,0.395% (active)
2,COc1ccc(C(O)(c2ccccc2)C(C(=O)O)c2ccccc2)cc1 (stereo not given),110% (inactive)
3,Cc1cc2ccccc2c(O)c1C#N,89.6% (inactive)
4,OC1CSSC1Cn1cnc2c(Nc3ccc(F)c(Cl)c3)ncnc21 (stereo not given),45.8% (inactive)
5,Cc1cccc(-[n+]2noc(N)n2)c1,30.8% (inactive)
6,CCC1S/C(=N\N=C(/C)c2cc3ccccc3o2)N(c2ccccc2)C1=O (stereo not given),-93.7% (active)
7,Cc1cc(C)n(-c2nc(-c3cccs3)c(C#N)c(=O)[nH]2)n1,94.4% (inactive)
8,Cc1c(C(C)(C)O)cn2ncnc(Oc3ccc(NC(=O)Nc4ccc(Cl)c(C(F)(F)F)c4)c(F)c3)c12,63.1% (inactive)
9,Nc1cc(O)cc2cccnc12,98.5% (inactive)
10,COC(/C=C/c1ccc([N+](=O)[O-])cc1)OC,42% (inactive)
11,NS(=O)(=O)c1ccc(C(=O)N/N=C(\CS(=O)(=O)c2ccccc2)c2cc3cc(Br)ccc3o2)cc1,115% (inactive)
12,Cc1cc(NCCCCNc2ccnc3cc(Cl)ccc23)nc(Nc2ccc(C(=O)N3CCCC3)cc2)n1,14.7% (inactive)
13,CN1CCN(Cc2ccc(NC(=O)c3cncc(C#Cc4cnc5cccnn45)c3)cc2C(F)(F)F)CC1,-37.9% (active)
14,CNC(=O)c1nn(C)c2c1C(C)(C)Cc1cnc(Nc3ccc(N4CCN(C)CC4)cc3)nc1-2,-27% (active)
15,CCOP(=O)(OCC)C1CP(=O)(c2ccccc2)CC(C)=C1Cl (stereo not given),92.1% (inactive)
16,c1ccc(-c2cn3nc(-c4c[nH]c5ccccc45)sc3n2)cc1,95.1% (inactive)
17,CCCCCCCCO/N=C\c1c2c(O)c3c(O)c(C)c4c(c3c1O)C(=O)C(C)(O/C=C\C(OC)C(C)C(OC(C)=O)C(C)C(O)C(C)C(O)C(C)/C=C\C=C(\C)C(=O)N2)O4 (stereo not given),-10.2% (active)
18,NC1=C(C/C(N)=N\O)C(c2ccccc2Cl)c2c(ccc3ccccc23)O1 (stereo not given),84.9% (inactive)
19,O=S(=O)(Nc1ccc(Br)c(Cl)c1)c1ccc(-c2cnc(C3CC3)o2)cc1,-4.27% (active)
20,COc1cc(/C=C/C(=O)c2c(C)nc3ccccc3c2C)ccc1OCCCCOc1cc2c(cc1OC)C(=O)N1CCC[C@H]1C=N2,-34.1% (active)

row,SMILES,growth
1,O=C(Nc1ccc(Cl)cc1Cl)Nc1ccc(-c2cccnc2)cc1N1CCC(CO)CC1,6.31% (active)
2,COC(=O)[C@H](Cc1cn(C)cn1)NC(=O)[C@H](CC(C)C)NC(=O)Nc1cc(C(F)(F)F)cc(C(F)(F)F)c1,-72.6% [100 µM] (active)
3,Cc1nc(C)c(-c2nn3c(-c4cccc(F)c4)nnc3s2)s1,107% (inactive)
4,COc1cccc(C(=O)Nc2cccc(NC(=O)c3ccccn3)c2)c1,87.8% (inactive)
5,O=C(N/N=C/c1ccc(Cl)cc1)c1ccccc1Nc1cccc(C(F)(F)F)c1,84.7% (inactive)
6,COc1cc2ncnc(Oc3ccc(NC(=O)Nc4ccc(C5(C#N)CCCC5)cc4)c4ccccc34)c2cc1OC,72.6% (inactive)
7,O=C(Oc1ccc([N+](=O)[O-])cc1)c1ccc(CBr)cc1,71.8% (inactive)
8,CC1OC(n2c3ccccc3c3c4c(c5c6ccccc6[nH]c5c32)C(=O)N(CCN[C@@H]2CCC[C@H]2N)C4=O)CC(O)C1O (stereo not given in full),29.2% (inactive)
9,C[Si](C)(C)C(c1ccccc1)c1ccccc1,80.5% (inactive)
10,COc1cccc(/C=C2\Oc3cc(OCCCN4CCCC4)ccc3C2=O)c1,81% (inactive)
11,C[C@]12O[C@H]1[C@H](O)c1c(cc(O)c3c1C(=O)c1cccc(O)c1-3)C2=O,100% (inactive)
12,Clc1cccc(Nc2nc(Nc3cnc4ccccc4c3)c3[nH]cnc3n2)c1,121% (inactive)
13,CCn1cc(C2NC(=O)c3cc(F)ccc3N2)c2cccc(Cl)c21 (stereo not given),-50% (active)
14,O=C(NCCN1CCCCC1)n1cc(-c2ccncc2)c(-c2ccc(Cl)c(O)c2)n1,71.1% (inactive)
15,CC1=CC2c3oc(-c4ccccc4)c(C(=O)c4ccccc4)c3CNC2C=C1 (stereo not given),84.3% (inactive)
16,O=C1C(Cl)=C(Nc2ccccc2)C(=O)c2ccccc21,-19.5% (active)
17,O=[N+]([O-])c1ccc(-c2ncc(-c3ccc(Br)cc3)o2)cc1,76.6% (inactive)
18,CCCCNc1cc(C(=O)O)cc(S(N)(=O)=O)c1Oc1ccccc1,107% (inactive)
19,O=C(CSc1nnc(-c2ccc(Cl)cc2)o1)Nc1ccc(C(=O)/C=C/c2ccc(Cl)cc2)cc1,84.4% (inactive)
20,COc1cc2cn3c4ccc(O)cc4nc(N)c3c2cc1OC,24.5% (inactive)
